Results filed as inconclusive are left out. The source made the active and inactive calls. The call rests on the fitted dose curve; in most records, active means well fitted activation curve with a large enough effect in the repeat runs; inconclusive means weak or mixed curves; inactive means flat fitted curve, though single readings scatter.
Molecular target: Nuclear receptor subfamily 1 group I member 2 (Homo sapiens) (UniProt O75469)
Experiment: Human pregnane X receptor (PXR) activation by small molecules, qHTS assay (AID 1346985); further: nearly all actives have a fitted effect of over 40% in size
Conditions: DPX-2 HepG2 CYP3A4-luciferase, 24 h; series mostly up to 38.3 µM
From the text: National Center for Advancing Translational Sciences [NCATS]
NIH Chemical Genomics Center [NCGC]
U.S. Environmental Protection Agency [EPA]
National Institutes of Environmental Health Sciences [NIEHS]
National Toxicology Program [NTP]
The Pregnane X receptor (PXR), a ligand activated nuclear receptor plays a critical role in the regulation of genes involved in drug metabolism and transporters. Activation of PXR may be involved in the unwanted adverse drug-drug interactions. […] Therefore, identification of compounds with the potential for PXR activation can be of importance in improving the efficacy of drugs with less toxicity and avoiding drug-drug interactions.
DPX-2 (Puracyp, Inc.) cell lines, used for screening against human PXR activation has HepG2 cells co-transfected with a PXR response element and a luciferase construct containing CYP3A4 promoter. Increase in luciferase activity can be used to identify the compounds that activate the PXR pathway.
DPX-2 cells were dispensed at 2,000 cells per well in 5uL of assay medium into white, solid-bottom 1536-well plates using a Multidrop Combi dispenser (Thermo Scientific). The assay plates were incubated at 37C for 5hr before transferring 23nL of test compounds dissolved in DMSO and positive control via Pintool station (Wako). The assay plates were incubated at 37C for 24hr. Then 5ul One-Glo assay reagent (Promega) was added to each plate by a Flying Reagent Dispenser (FRD, Aurora Discovery) and following 30 min incubation at room temperature, luciferase activity was quantified on a ViewLux plate reader (Perkin Elmer).

Row | SMILES | outcome
1 | CC1(C)[C@@H](O[C@H]2O[C@H](C(=O)O)[C@@H](O)[C@H](O)[C@H]2O[C@@H]2O[C@H](C(=O)O)[C@@H](O)[C@H](O)[C@H]2O)CC[C@]2(C)[C@H]3C(=O)C=C4[C@@H]5C[C@@](C)(C(=O)O)CC[C@]5(C)CC[C@@]4(C)[C@]3(C)CC[C@@H]12 | inactive
2 | CC(=O)OC[C@H]1O[C@@](COC(C)=O)(O[C@H]2O[C@H](COC(C)=O)[C@@H](OC(C)=O)[C@H](OC(C)=O)[C@H]2OC(C)=O)[C@@H](OC(C)=O)[C@@H]1OC(C)=O | inactive
3 | OCc1ccc(Cl)cc1Cl | inactive
4 | CCCCCCCC(=O)O | inactive
5 | CCOC(=O)c1ccc(O)cc1 | inactive
6 | CC(=O)Nc1ccc(CC(=O)O)cc1 | inactive
7 | CN1Cc2c(N)cccc2C(c2ccccc2)C1 (stereo unspecified) | inactive
8 | OB(O)O | inactive
9 | OC[C@H]1O[C@@H](Oc2ccc(O)cc2)[C@H](O)[C@@H](O)[C@@H]1O | inactive
10 | O=c1c(O)c(-c2ccc(O)c(O)c2)oc2cc(O)cc(O)c12 | inactive
11 | OCC(O)CS (stereo unspecified) | inactive
